In PubChem BioAssay (NCATS):
Results filed as inconclusive are left out. Calls of active or inactive are those of the source. Calls follow the shape of the dose curve; as a rule, active = well fitted cell-killing curve with a large enough effect; inconclusive = small, poorly fitted or top-dose-only effect, or effect the other way; inactive = flat fitted curve, though single readings scatter.

How the values were obtained:
Assay in all cases: Primary qHTS to identify gynecologic anti-cancer compounds using libraries of approved drugs and bioactive compounds (AID 1345084); also: nearly all actives have a fitted effect of over 55% in size
C33A = details: Gynecologic cancer cell panel viability, ATPlite luminescence, 48 h; series mostly up to 57.5 µM
In short: (§1)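 ATP-based viability (ATPlite), 1,000 cells/well, 16 h pre-incubation, 48 h compound at 37 C, 5% CO2, 15 min RT before read.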

CAOV3 = details: Gynecologic cancer cell panel viability, ATPlite luminescence, 48 h; series mostly up to 57.5 µM
In short: as §1

CASKI = details: Gynecologic cancer cell panel viability, ATPlite luminescence, 48 h; series mostly up to 57.5 µM
In short: as §1

Es-2 = details: Gynecologic cancer cell panel viability, ATPlite luminescence, 48 h; series mostly up to 57.5 µM
In short: as §1

HeLa = details: Gynecologic cancer cell panel viability, ATPlite luminescence, 48 h; series mostly up to 57.5 µM
In short: as §1

Hek293T = details: Gynecologic cancer cell panel viability, ATPlite luminescence, 48 h, control line for the selectivity index; series mostly up to 57.5 µM
In short: as §1

JEG-3 = details: Gynecologic cancer cell panel viability, ATPlite luminescence, 48 h; series mostly up to 57.5 µM
In short: as §1

OV90 = details: Gynecologic cancer cell panel viability, ATPlite luminescence, 48 h; series mostly up to 57.5 µM
In short: as §1
% is scaled to controls: 0 for no effect and ±100 for the full control effect; potency is read from the fitted curve at half-maximal effect.

CO[C@H]1[C@H](O)[C@H](O[C@H]2CC[C@]3(C)C4CC[C@]5(C)[C@H](C6=CC(=O)OC6)CC[C@]5(O)C4CC[C@@H]3C2)O[C@@H](C)[C@@H]1O (some centres undefined)
active: Potency (C33A) 89.1 nM | Potency (CAOV3) 126 nM | Potency (CASKI) 224 nM | Potency (Es-2) 79.4 nM | Potency (HeLa) 89.1 nM | Potency (Hek293T) 89.1 nM | Potency (JEG-3) 178 nM | Potency (OV90) 282 nM

OC1(c2ccc(Cl)cc2)c2ccccc2C2=NCCN21 (centres undefined)
inactive: Potency (C33A) | Potency (CAOV3) | Potency (CASKI) | Potency (Es-2) | Potency (HeLa) | Potency (Hek293T) | Potency (JEG-3) | Potency (OV90)

OCCCCC#Cc1cncc(OC[C@@H]2CCN2)c1
inactive: Potency (C33A) | Potency (CAOV3) | Potency (CASKI) | Potency (Es-2) | Potency (HeLa) | Potency (Hek293T) | Potency (JEG-3) | Potency (OV90)

CC[C@H]1CN2CC[C@H]1C[C@H]2[C@H](O)c1ccnc2ccc(OC)cc12
inactive: Potency (C33A) | Potency (CAOV3) | Potency (CASKI) | Potency (Es-2) | Potency (HeLa) | Potency (Hek293T) | Potency (JEG-3)

C1=C2CCCN[C@H]2[C@@H]2C[C@H]1[C@H]1CCCCN1C2
inactive: Potency (C33A) | Potency (CAOV3) | Potency (CASKI) | Potency (Es-2) | Potency (HeLa) | Potency (Hek293T) | Potency (JEG-3) | Potency (OV90)

CC(=O)O[C@H]1C[C@@H](OC(C)=O)C(C)(C)C2C[C@@H](O)[C@]3(C)C(CC[C@@]4(C)[C@H](C5=CC(=O)OC5O)C[C@H]5O[C@]543)[C@]21C (some centres undefined)
inactive: Potency (C33A) | Potency (CAOV3) | Potency (CASKI) | Potency (Es-2) | Potency (HeLa) | Potency (Hek293T) | Potency (JEG-3) | Potency (OV90)

COc1cc(C(=O)O[C@H]2[C@@H]3C=CO[C@@H](O[C@@H]4O[C@H](CO)[C@@H](O)[C@H](O)[C@H]4O)[C@@H]3[C@@]3(CO)O[C@@H]23)ccc1O
inactive: Potency (C33A) | Potency (CAOV3) | Potency (CASKI) | Potency (Es-2) | Potency (HeLa) | Potency (Hek293T) | Potency (JEG-3) | Potency (OV90)

CC(C)[C@@H](CN1CC[C@@](C)(c2cccc(O)c2)[C@@H](C)C1)NC(=O)[C@H]1Cc2ccc(O)cc2CN1
inactive: Potency (C33A) | Potency (CAOV3) | Potency (CASKI) | Potency (Es-2) | Potency (HeLa) | Potency (Hek293T) | Potency (JEG-3) | Potency (OV90)

Clc1ccc(N2C[C@H]3CC[C@@H](C2)N3)nn1
inactive: Potency (C33A) | Potency (CAOV3) | Potency (CASKI) | Potency (Es-2) | Potency (HeLa) | Potency (Hek293T) | Potency (JEG-3) | Potency (OV90)

C[C@@]1(C(=O)O)CC[C@]2(C)CC[C@]3(C)C4=CC(=O)c5cc(O)c(O)cc5[C@]4(C)CC[C@@]3(C)[C@@H]2C1
inactive: Potency (C33A) | Potency (CAOV3) | Potency (CASKI) | Potency (Es-2) | Potency (HeLa) | Potency (Hek293T) | Potency (JEG-3) | Potency (OV90)

COC1=CC(=O)O[C@@H](/C=C/c2ccccc2)C1
inactive: Potency (C33A) | Potency (CAOV3) | Potency (CASKI) | Potency (Es-2) | Potency (HeLa) | Potency (Hek293T) | Potency (JEG-3)

CN1CCCC1CCOC(c1cc2nccc(C(=O)O)c2[nH]1)c1ccccc1Cl (centres undefined)
inactive: Potency (C33A) | Potency (CAOV3) | Potency (CASKI) | Potency (Es-2) | Potency (HeLa) | Potency (Hek293T) | Potency (JEG-3) | Potency (OV90)

CN1C(=O)c2ccccc2NC(=O)C1Cc1ccccc1 (centres undefined)
inactive: Potency (C33A) | Potency (CAOV3) | Potency (CASKI) | Potency (Es-2) | Potency (HeLa) | Potency (Hek293T) | Potency (JEG-3) | Potency (OV90)

CC(C)=C1CC[C@]23CO[C@H](C2)[C@@](O)(C(=O)O)CCC13 (some centres undefined)
inactive: Potency (C33A) | Potency (CAOV3) | Potency (CASKI) | Potency (Es-2) | Potency (HeLa) | Potency (Hek293T) | Potency (JEG-3) | Potency (OV90)

C/C=C(\C)C(=O)OC1C(C)OC(OC2C(C)OC(OC3CCC4(C)C(=CCC5C4CCC4(C)C(C(C)OC6OC(COC7OC(CO)C(O)C(O)C7O)C(O)C(O)C6O)CCC54O)C3)CC2OC)C(O)C1OC (centres undefined)
inactive: activity change, negative = cytotoxicity (C33A) 7.57% [at 11.6 µM] | activity change, negative = cytotoxicity (CAOV3) 12.8% [at 11.6 µM] | activity change, negative = cytotoxicity (CASKI) 9.44% [at 11.6 µM] | activity change, negative = cytotoxicity (Es-2) 4.35% [at 11.6 µM] | activity change, negative = cytotoxicity (HeLa) 3.42% [at 11.6 µM] | activity change, negative = cytotoxicity (Hek293T) 8.11% [at 11.6 µM] | activity change, negative = cytotoxicity (JEG-3) -0.0196% [at 11.6 µM] | activity change, negative = cytotoxicity (OV90) -0.455% [at 11.6 µM]

CCN1C[C@]2(COC)[C@H](O)C[C@H](OC)[C@]34[C@@H]5C[C@]6(O)[C@H](OC(=O)c7ccccc7)[C@@H]5[C@@](O)([C@H]([C@H](OC)[C@H]23)[C@@H]14)[C@@H](O)[C@@H]6OC
inactive: Potency (C33A) | Potency (CAOV3) | Potency (CASKI) | Potency (Es-2) | Potency (HeLa) | Potency (Hek293T) | Potency (JEG-3) | Potency (OV90)

C/C=C(\C)C(=O)OC1CC2C(C)(C)OC(=O)CC(OC(C)=O)C2(C)C2CC(OC(=O)C(C)C)C3(C)C(c4ccoc4)CC4OC43C12C (centres undefined)
inactive: Potency (C33A) | Potency (CAOV3) | Potency (CASKI) | Potency (Es-2) | Potency (HeLa) | Potency (Hek293T) | Potency (JEG-3) | Potency (OV90)
